Most compounds without a hit are left out; they make up all but 2.4% or so of the library.
D2 PAM-1: HTS Assay for Positive Allosteric Modulators of the Human D2 Dopamine Receptor: Primary Screen for Potentiators. 340,000 compounds, 0.34% hits. D(2) dopamine receptor (Homo sapiens), P14416. HEK293 T-REx D2, calcium flux, EC20 dopamine potentiation. potentiation, % at 10 µM;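 active = potentiation over 3 SD above the plate norm, cut at about 30% in these data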
Target sequence (P14416 whole entry, looked up): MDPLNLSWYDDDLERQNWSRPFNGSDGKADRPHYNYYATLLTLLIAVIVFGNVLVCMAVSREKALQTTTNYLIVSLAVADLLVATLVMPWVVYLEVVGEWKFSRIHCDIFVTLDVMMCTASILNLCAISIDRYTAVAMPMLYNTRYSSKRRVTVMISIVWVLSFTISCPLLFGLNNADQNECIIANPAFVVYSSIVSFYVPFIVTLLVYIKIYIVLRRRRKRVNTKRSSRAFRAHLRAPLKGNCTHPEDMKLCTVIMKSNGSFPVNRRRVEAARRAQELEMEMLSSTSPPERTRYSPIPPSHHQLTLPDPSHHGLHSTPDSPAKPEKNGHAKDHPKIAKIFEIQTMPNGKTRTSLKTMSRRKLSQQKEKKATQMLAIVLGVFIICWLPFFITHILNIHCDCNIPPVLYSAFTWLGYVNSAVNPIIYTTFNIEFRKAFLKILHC
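Tetracycline-induced HEK293 T-REx cells force-coupled to calcium signalling expressed D2; compounds were pin-added after a 10 s baseline, read kinetically 180 s, then an EC20 dopamine challenge followed with a further 180 s calcium read.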
D2 PAM-2: Beta-Arrestin HTS for Positive Allosteric Modulators of the Human D2 Dopamine Receptor: Potentiators. D(2) dopamine receptor (Homo sapiens), P14416. DiscoveRx D2 beta-arrestin cells, luminescence, 90 min; 100% = 57 uM dopamine signal. potentiation, % (concentration not given with the values). 360,000 compounds, 0.23% hits; in the data active = potentiation above about 50%; inconclusive = mostly about 30% to 49%
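D2 cells co-treated with compound plus 50 nM dopamine (EC20) for 90 min at 37 deg C to detect potentiation. Beta-arrestin recruitment was read as enzyme-fragment luminescence after 1 h at ambient temperature. Full response was set by 57 uM dopamine.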
D2 ag-1: Beta-Arrestin HTS for Positive Allosteric Modulators of the Human D2 Dopamine Receptor: Agonists. activation, % (test concentration not listed). 360,000 compounds, 0.084% hits. DiscoveRx PathHunter D2 beta-arrestin, luminescence, 90 min; 100% = 57 uM dopamine signal; in the data active = activation above about 40%; inconclusive = between about 15% and that limit
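DiscoveRx PathHunter D2 beta-arrestin cells (2,100/well) attached overnight, then compound-stimulated 90 min at 37 C in HBSS/10 mM HEPES/0.1% Tween-20 buffer; beta-galactosidase complementation read by luminescence after 1 h at ambient temperature. Dopamine 57 uM final (EC100) as control.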
D2 ag-2: HTS Assay for Allosteric Agonists of the Human D2 Dopamine Receptor: Primary Screen for Agonists. HEK293 T-REx D2 cells, calcium flux agonist mode. activation, % at 2 µM. 340,000 compounds, 0.53% hits;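 active = activation over 3 SD above normal in the single-dose calcium agonist read, cut at about 30% in these data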
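In this primary screen, compounds producing a positive calcium signal within 180 s of addition to tetracycline-induced, force-coupled HEK293 Trex D2 cells are flagged; cells are dye-loaded with a no-wash calcium kit beforehand.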
D2 antag: HTS Assay for Allosteric Antagonists of the Human D2 Dopamine Receptor: Primary Screen for Antagonists. HEK293 TREx D2 cells, calcium flux, dopamine EC80. 340,000 compounds, 2% hits. D(2) dopamine receptor (Homo sapiens), P14416. inhibition, % at 10 µM; in the data active = inhibition above about 30%; inactive = below that, where a call was filed
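Tetracycline-induced HEK293 T-REx cells expressing D2 force-coupled to calcium signalling were dye-loaded, exposed to compound for 180 s, then challenged with an EC80 of dopamine; calcium flux was followed kinetically for a further 180 s.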
Hits are given with their value; - = inactive; ? = inconclusive; . = no result shown.

SMILES | D2 PAM-1 | D2 PAM-2 | D2 ag-1 | D2 ag-2 | D2 antag
O=C(Nc1ccccc1O)c1cc2cc(Br)ccc2oc1=O | - | - | - | - | -
FC(F)(F)c1nnc2ccc(NCc3cccnc3)nn12 | - | - | - | - | -
Cc1ccc(Cl)cc1N1CCN(C(=O)c2cn(C)c3ccc(S(=O)(=O)N4CCC(C)CC4)cc3c2=O)CC1 | - | . | . | - | .
O=C(Nc1ccc(S(=O)(=O)Nc2nccs2)cc1)c1cccc(N2C(=O)c3ccccc3C2=O)c1 | - | - | - | - | -
CCOc1ccc(OC(=O)c2cn(-c3ccc(C)cc3)c(=O)c3ccccc23)cc1 | - | . | . | - | .
CCC(=O)OCC(=O)Nc1ccc(OC)cc1[N+](=O)[O-] | - | - | - | - | -
CCC(C(=O)N1CCN(c2cc(Cl)ccc2C)CC1)n1nc(C)n2c(cc3occc32)c1=O (stereo unspecified) | - | . | . | - | .
CCc1ccc(NC(=O)C2(c3cccs3)CCOCC2)cc1 | - | . | . | - | .
O=C1C=C(c2ccccc2)C[C@H](c2cccs2)[C@H]1n1nnc([N+](=O)[O-])n1 | - | 57.8 | - | . | .
COc1ccc(OC)c(C(=O)NC(CC(N)=O)c2ccc(N3CCN(c4ccccn4)CC3)c([N+](=O)[O-])c2)c1 (stereo unspecified) | - | - | - | - | 32
CCC1CCCCN1C(=O)CSc1nc2c(cnn2-c2ccc(C)cc2)c(=O)[nH]1 (stereo unspecified) | - | - | - | - | 33.2
CC(=O)c1ccc2c(c1)Nc1ccccc1S2 | - | 51.9 | ? | - | -
COCCNC(=O)C(c1ccc(C)o1)N(C(=O)C(=O)NC1CCCCC1)c1ccc(F)cc1 (stereo unspecified) | 34.1 | - | - | - | -
CCC(=O)NCCn1c(C)cc2ccccc21 | - | - | - | - | -
CCc1nn(C(C)C(=O)NCCN2CCN(c3cccc(C)c3C)CC2)c(=O)c2cc3occc3n12 (stereo unspecified) | - | - | - | - | 51.5
COc1nnc(-c2ccc(N3CCCCC3)c(NC(=O)c3ccccc3Cl)c2)c2ccccc12 | - | . | . | - | .
CCN1CCN(c2cc(N3CCc4ccccc4C3)c(F)cc2[N+](=O)[O-])CC1 | - | - | - | - | 62
CN1CCN(NC(=O)CSc2ccc(Cl)cc2Cl)CC1 | - | - | - | - | 46
Cc1ccc(Cl)cc1N1CCN(CC(O)COCc2ccco2)CC1 (stereo unspecified) | - | - | - | - | 97
Clc1cccc(CSc2nnc(C3CCNCC3)o2)c1 | - | . | . | - | .
Oc1ccc(NCc2ccc(OCc3ccccc3)cc2)cc1 | - | - | 40 | - | -
COc1ccc(OCC(=O)Nc2ccc3c(c2)nc(CN2CCN(C(C)=O)CC2)n3C)cc1 | - | - | - | - | -
Cc1ccc(-n2ncc3c(=O)[nH]c(SCC(=O)N4CCOCC4)nc32)cc1 | - | - | - | - | -
O=C(Cc1ccc(Cl)cc1)Nc1ccc(Br)cc1 | - | - | - | - | 44
CCn1c(CNc2ccc(Cl)cc2)nnc1SCCN1CCCCC1 | - | - | - | - | 50
SMILES | D2 PAM-1 | D2 PAM-2 | D2 ag-1 | D2 ag-2 | D2 antag
COc1ccc(NC(=O)C2CCCN2S(=O)(=O)c2ccc(F)cc2)cc1 (stereo unspecified) | - | - | - | - | 30.4
CN(CCCOc1ccccc1Br)Cc1ccccc1 | - | - | - | - | 39
Oc1c(C(c2ccccc2)N2CCOCC2)sc2nc(-c3ccco3)nn12 (stereo unspecified) | - | . | . | - | .
COc1cc(OC)cc(C(=O)N2CCN(C(=O)c3cccc(F)c3)CC2)c1 | - | - | - | - | 31
COC(=O)c1scc(-c2ccc(C)cc2)c1S(=O)(=O)N1CCN(c2cccc(OC)c2)CC1 | - | . | . | - | .
CC[C@@H](C(=O)[C@@H](C)[C@@H](O)[C@H](C)CCc1ccc(C)c(O)c1C(=O)O)[C@H]1O[C@](CC)([C@H]2CC[C@](O)(CC)[C@H](C)O2)C[C@@H]1C | - | ? | ? | - | 48.9
C[C@@H](C(=O)NC1CCN(Cc2ccccc2)CC1)N1C(=O)N2CCc3c([nH]c4ccccc34)[C@@]2(C)C1=O | - | - | - | - | -
COc1cc(S(=O)(=O)N2CCCCC2)ccc1NC(=O)c1ccncc1 | - | - | - | - | 37
Cc1cccc(C(=O)NC2CC3CCCC(C2)N3Cc2ccccc2)c1 (stereo unspecified) | - | - | - | - | 81
Cc1ccc(C(CC(=O)O)NC(=O)CN2C(=O)c3ccccc3C2=O)cc1 (stereo unspecified) | - | - | - | - | 43
Cc1ccc(C)c(NC(=O)Cn2c(=O)n(Cc3ccco3)c(=O)c3oc4ccccc4c32)c1 | . | . | . | - | .
Cc1ccc(O)c(-c2n[nH]c3c2C(c2ccc(F)cc2)N(Cc2ccco2)C3=O)c1 (stereo unspecified) | - | . | . | - | .
CCOc1cc(CN2CCCC(N3CCN(c4ccc(F)cc4)CC3)C2)ccc1OC (stereo unspecified) | - | - | - | - | -
NC(=O)c1c(NC(=O)c2c(F)cccc2F)sc2c1CCN(Cc1ccccc1)C2 | - | - | - | - | -
N#Cc1nc(COc2ccccc2Cl)oc1NCc1ccc(F)cc1 | - | - | - | - | -
COC(=O)c1ccccc1-c1c2ccc(=N)cc-2oc2cc(N)ccc12 | - | - | - | 97 | 77
O=C1NC(=Nc2ccc(Cl)cc2)/C(=C/c2ccco2)S1 | - | - | - | - | 59
O=C(NC1CCN(Cc2ccccc2)CC1)c1ccc(S(=O)(=O)NCc2ccco2)cc1 | - | - | - | - | 36
COc1ccc(O)c(CN2CCN(CCCc3ccccc3)C(CCO)C2)c1 (stereo unspecified) | - | - | - | - | 75
O=C(O)c1cccc(N/N=C/c2sc(N3CCOCC3)nc2-c2ccccc2)c1 | - | 112 | - | - | -
CCCCN(C)C(=O)c1cccc(OC2CCN(CC(C)(C)C)CC2)c1 | - | - | - | - | 66.8
O=C(COc1ccccc1F)Nc1ccc2nc(SCC(=O)N3CCOCC3)sc2c1 | - | . | . | - | .
CCCCNC(=O)CCC(=O)Nc1ccc2nc(N3CCN(C)CC3)cc(C)c2c1 | - | - | - | - | -
Cc1ccc(NC(=O)C2CCN(S(=O)(=O)c3ccc4c(c3)NC(=O)C(C)S4)CC2)cc1Cl (stereo unspecified) | - | - | - | - | 72.5
O=C1CCN(Cc2cccnc2)CCN1[C@H](CO)c1ccccc1 | - | - | - | - | -
CN(Cc1ccccc1)c1ccc(-c2nc(-c3ccco3)no2)cc1[N+](=O)[O-] | - | . | . | - | .
COc1cc2c(cc1OC)-c1n[nH]c(=S)n1C(C)(C)C2 | 35 | - | - | - | -
COC(=O)C1C(c2ccccc2)C(C(=O)N2CCN(C)CC2)C1c1ccccc1 (stereo unspecified) | - | - | - | - | 33.1
CCOc1ccc(NS(=O)(=O)c2c(C)nc3sc(C)c(C)n3c2=O)cc1 | - | . | . | - | .
COc1cc(/C=C(/C#N)c2nc3ccccc3[nH]2)ccc1OCC(=O)Nc1ccccc1C | - | - | - | - | -

Bioassay records from PubChem BioAssay.
